Many of the other results were omitted from the sample, so hits are more common in it than they were.
DUX4 txn inh: blocks DUX4-driven transcriptional activation. 293T-iDUX4 ZSCAN4-Gaussia luciferase reporter, 24 h; stronger effect = lower value. activity change, negative = inhibition, % (no concentration beside the values). 37,000 compounds, 0.8% hits. AID 1224904;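 active = mean inhibition of at least 10% in the main channel, exceeding the control channel by a set limit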;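 also: 0% = median of neutral control wells and -100% = median of positive control wells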
The depositor's hits bear a star; ! = not active in a repeat.

SMILES	DUX4 txn inh
CCN1[C@@H]2c3ccc(-c4ccc(OC)cc4)c(=O)n3C[C@H]1[C@H](CO)[C@H]2C(=O)OC	1
C/C=C/c1ccc(C2[C@@H]3CN(C(=O)C4CCCC4)C[C@H]2N3)cc1 (stereo partly drawn)	12
N#Cc1ccc(-c2ccc([C@@H]3[C@@H](CO)N4CCCCN(C(=O)Cc5ccccc5)C[C@H]34)cc2)cc1	5
C/C=C/c1ccc(C2[C@@H]3CN(Cc4ccccn4)C[C@H]2N3)cc1 (stereo partly drawn)	-2
O=C(Cc1ccccc1)N1CCCCN2[C@H](CO)[C@@H](c3ccc(C#CC4(O)CCCC4)cc3)[C@H]2C1	-6
O=C(Cc1ccccc1)N1CC2(C1)[C@@H](c1ccccc1)[C@@H](CO)N2Cc1cccc(F)c1	-6
Cc1cccc(S(=O)(=O)N2[C@@H]3c4ccc(-c5ccncc5)c(=O)n4C[C@H]2[C@H](CO)[C@H]3C(=O)O)c1	-1
COC(=O)[C@@H]1[C@@H](CO)[C@@H]2Cn3c(ccc(C4=CCCCC4)c3=O)[C@H]1N2C(=O)Cc1ccccn1	-3
O=C(Cc1ccncc1)N1CCCCN2[C@H](C1)[C@H](c1ccc(C#Cc3ccccc3F)cc1)[C@@H]2CO	-63*
C/C=C/c1ccc(C2[C@@H]3CN(C(C)=O)C[C@H]2N3)cc1 (stereo partly drawn)	-21*!
